PubChem BioAssay AID590 (National Center for Advancing Translational Sciences (NCATS), 2007)
In all, about 59,000 compounds went through this assay and about 6,500 (11%) were called active. About 15% were inconclusive and are not listed. Rule as the data show it: active = max dye-equivalent concentration above about 10 nM; inconclusive = mostly about 1.1 nM to 9.6 nM; inactive = weaker than that. Many of the other results were omitted from the sample, so actives are more common in it than they were.

Assay: qHTS Assay for Spectroscopic Profiling in A350 Spectral Region
Conditions: Compound autofluorescence, 340/450 nm, Alexa 350 dye-equivalents; active compounds read high

Compound | max dye-equivalent concentration
CCOC(=O)N1CCC(NC(=O)CCc2cn(C)c3ccccc23)CC1 | 470 nM (active)
O=C(c1ccc2c(c1)OCCO2)C1CCN(S(=O)(=O)c2cccc(F)c2)CC1 | 12 nM (active)
CCCC(=O)Nc1ccc(C(=O)NCCCn2ccnc2)cc1 | inactive
O=C(NCc1ccccn1)c1c(O)c2c([nH]c1=O)CCCC2 | inactive
CCN(CC)C(=O)C1CCC(C)(C(=O)O)C1(C)C (configuration not stated) | inactive
O=C(c1csnn1)N1CCC2(CCN(Cc3nccs3)CC2)CC1 | inactive
O=C(OC1CCOC1=O)c1ccc(-c2nc3ccccc3s2)s1 (configuration not stated) | 1100 nM (active)
N=c1n(Cc2ccc(Cl)cc2)c2ccccc2n1CC(O)c1ccco1 (configuration not stated) | 11 nM (active)
COC(=O)c1ccc(C2NC(=O)NC(C)=C2C(=O)N(C)C)cc1 (configuration not stated) | inactive
CCc1c(C)nc(N2CCN(Cc3ccccc3)CC2)[nH]c1=O | inactive
CCn1ccnc1C[C@@H]1COc2ccccc2O1 | inactive
Cc1oc2nc(SCC(=O)NCc3cccnc3)nc(N)c2c1C | inactive
O=C(Nc1c(Cl)cccc1Cl)C1CCC1 | inactive
Cn1c(=O)[nH]c(=O)c2c1nc(NCCCn1ccnc1)n2Cc1cccc(Br)c1 | inactive
COCCNc1ncnc2ccc(-c3cccnc3)cc12 | inactive
COc1ccc2c(=O)cc(-c3ccccc3)oc2c1O | inactive
Cc1ccc(C)c(NS(=O)(=O)c2cc(Br)cnc2N)c1 | inactive
Cc1ccc(-c2nnn(CC(=O)N(CCO)C(C(=O)NC(C)(C)C)c3ccncc3)n2)cc1 (configuration not stated) | inactive
COc1cccc(N2C(=O)CC(N3CCN(S(=O)(=O)c4ccccc4)CC3)C2=O)c1 (configuration not stated) | inactive
CCOc1ccc(CCNC(=O)C2CCN(c3ccc(N4CCOCC4)nn3)CC2)cc1OCC | 560 nM (active)
CCC(C)Sc1nc2c(c(=O)[nH]c(=O)n2C)n1CC(O)COc1cccc2ccccc12 (configuration not stated) | inactive
Cc1ccccc1CSc1nnc(-c2cccnc2)n1N | inactive
CC1(C)Cc2c(C#N)c(SCc3nc4ccccc4[nH]3)nc(N3CCOCC3)c2CO1 | 23 nM (active)
O=C(N1CCOCC1)N(Cc1ccccc1)c1ccccn1 | inactive
Cc1nc2c(c(=O)n1Cc1ccco1)c1nc3ccccc3nc1n2Cc1ccccc1 | 110 nM (active)
CN1CCN(c2ncc3nc(-c4ccc(Cl)cc4)c(=O)n(-c4ccccc4)c3n2)CC1 | 53 nM (active)

Compound | max dye-equivalent concentration
O=C(NCc1cn2ccsc2n1)Nc1cccc(Cl)c1 | inactive
CC1(C)CCCC2=C1CC1C(=O)N(c3ccccc3)C(=O)C1C2 (configuration not stated) | inactive
COc1ccc(OCC(=O)OCCN(C)C)cc1 | inactive
COc1cc(C(=O)N(Cc2ccc(N(C)C)cc2)C2CCS(=O)(=O)C2)cc(OC)c1OC (configuration not stated) | inactive
O=C(CSc1nnc(-c2cccnc2)n1Cc1ccco1)c1ccc(Cl)cc1 | inactive
Cc1nc2ccccc2c(=O)n1CCCn1ccnc1 | inactive
CCOC(=O)CSc1nncc2ccc(OC)c(OC)c12 | inactive
COc1cc2cc(CN(CCN3CCCC3)C(=O)Nc3ccccc3Cl)c(=O)[nH]c2cc1OC | 310 nM (active)
NC1(C(=O)OCc2ccccc2)CCCC1 | inactive
C[C@H](CCC(=O)NCC(=O)O)[C@H]1CC[C@H]2[C@H]3[C@@H](C[C@@H](O)[C@]12C)[C@]1(C)CC[C@H](O)C[C@@H]1C[C@@H]3O | inactive
CCOc1ccc(N=NS(=O)(=O)O)cc1 | inactive
CS(=O)(=O)N1CCC2(CC1)CN(Cc1ccccc1)C2 | inactive
COc1cccc(-c2nnc(N(C)C(=O)c3ccno3)s2)c1 | 32 nM (active)
C=CCNC(=O)CCCC(=O)NCC=C | inactive
Cc1nnc(C)n1/N=C/c1ccc(C(C)C)cc1 | inactive
C=CCNc1nnc(C)c2ccccc12 | inactive
CC(=NC1CCN(Cc2ccccc2)CC1)c1c(O)[nH]c(=O)[nH]c1=O | inactive
Cc1ccc(OCC(=O)Nc2ccc(-c3nnc(-c4ccco4)o3)cc2)cc1 | inactive
CC1(C)Cc2cccc(OCC(=O)Nc3nccs3)c2O1 | inactive
CC1=C(C(=O)Nc2ccc(Cl)cc2)C(c2ccco2)NC(=O)N1 (configuration not stated) | inactive
CS(=O)(=O)N(CC(=O)NCc1ccco1)c1ccc2c(c1)OCO2 | 29 nM (active)
COc1ccc(Cc2nnnn2CC(=O)O)cc1 | inactive
COc1ccccc1CCn1c(=O)c(-c2cn(C)c3ccccc23)nc2cncnc21 | inactive
O=C(CSc1nnc(-c2cccs2)n1Cc1ccco1)c1ccc2c(c1)OCO2 | inactive
O=C(CN1CCOCC1)N1CCCc2c1c(=O)oc1ccc(OCc3ccccc3)cc21 | 41 nM (active)
CCCCCN(C(=O)NC(=O)Nc1ccccc1OC)S(C)(=O)=O | inactive

Compound | max dye-equivalent concentration
NC(=O)COc1ccc2c3c(c(=O)oc2c1)CCCCC3 | 29 nM (active)
O=c1cc(-c2ccc(O)c(O)c2)oc2cccc(O)c12 | inactive
CC(=O)N(CN1C(=O)C2CC=CCC2C1=O)c1cccc(Cl)c1 (configuration not stated) | inactive
COc1ccc(CCn2c(=N)c(C(=O)NCc3ccco3)cc3c(=O)n4cccc(C)c4nc32)cc1 | 15 nM (active)
O=C(CSc1nnc(-c2ccc(NS(=O)(=O)c3ccccc3)cc2)o1)NCC1CCCO1 (configuration not stated) | inactive
Cc1cccn2c(=O)c3cc(C#N)c(=NC(=O)c4cccnc4)n(CC4CCCO4)c3nc12 (configuration not stated) | 4000 nM (active)
CC(CCO)Nc1nc2c([nH]1)c(=O)n(C)c(=O)n2C (configuration not stated) | inactive
COc1ccc(S(=O)(=O)N2CCN(c3ncnc4c(-c5ccccc5)nsc34)CC2)cc1 | 120 nM (active)
OCCCNC(c1ccccc1)c1ccc(O)cc1 (configuration not stated) | inactive
O=C(Nc1ccc(-c2nnc(-c3ccccc3)o2)cc1)C1CCCO1 (configuration not stated) | inactive
O=C(O)CCN1C(=O)CC2(CCCCC2)C1=O | inactive
O=S(=O)(c1ccccc1)N1CCC2(CC1)CN(Cc1nccs1)C2 | inactive
Cc1ccc(F)cc1NC(=O)c1cccc(N(C)C)c1 | inactive
O=C(Nc1cccc(OCC(=O)N2CCOCC2)c1)C1CCCCC1 | inactive
COCCNC(=O)CN(C(=O)CCC(=O)Nc1cc(C)on1)c1ccc(C)cc1C | inactive
O=C(Nc1cccc(F)c1)N1CC2(CCN(C(=O)c3cnccn3)CC2)C1 | inactive
COc1ccc(OC)c2c(N)c(C#N)c(C(F)(F)C(F)(F)F)nc12 | 150 nM (active)
CC1=C(C(=O)Nc2ccccc2)C(c2cccs2)C(C#N)=C(SCC#N)N1 (configuration not stated) | inactive
COc1ccccc1-n1cnc2cc(C(=O)NCC3CCCO3)ccc21 (configuration not stated) | inactive
COc1c(C(=O)N2CCCC2)ccc2ccccc12 | inactive
CCn1c(COc2cccc(OC)c2)nnc1SCC(=O)N1CCOCC1 | inactive
O=C(O)CCC(=O)N(Cc1cccs1)Cc1cccs1 | inactive
Cn1c(-c2ccc(F)cc2)cnc1SCC(=O)NCc1ccco1 | inactive
O=C(c1cc(C(F)(F)F)cc(C(F)(F)F)c1)N1CCC2(CC1)CN(c1ccncc1)C2 | inactive
Cc1ccc(-c2noc(-c3ccccc3C(=O)NCC3CCCO3)n2)cc1 (configuration not stated) | inactive
